# Measurements: PubChem BioAssay
# Activity calls are given as the source filed them.
# What was measured:
# [1] = tested on: Plasmodium falciparum Sir2 (PF13_0152, Sir2A); assay: pfSir2 binders on small-molecule microarrays, primary screen, biochemical, small-molecule microarray, 635 nm fluorescence (AID 1098); settings: small-molecule microarray binding, fluorescence 635 nm; higher = more signal;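 further: score merges spot fluorescence intensity with its signal-to-noise ratio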
# [2] = small-molecule microarray binders of probe aDKK1, primary screen, biochemical, biotinylated probe, 635/667 nm fluorescence (AID 1099); settings: higher = more signal;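 further: score merges 667nm spot fluorescence with signal to noise across triplicate slides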
# [3] = small-molecule microarray binders of probe aCHRDL2, primary screen, biochemical, biotinylated probe, 635/667 nm fluorescence (AID 1100); settings: higher = more signal
# [4] = splicing luciferase reporter signal modulators, primary screen, spliceosome inhibition project, cell-based, HEK293, splice +/- reporter (AID 1101); settings: luminescence, 24 h, higher = more signal, called active from +8 up or from −8 down;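 further: HEK293 cells carrying a splicing-competent luciferase reporter gene; test concentration not given here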
# [5] = molecular target: Fibroblast growth factor 10 (Homo sapiens) (UniProt O15520); assay: FGF10 binders on small-molecule microarrays, primary screen, biochemical, small-molecule microarray, 635 nm fluorescence (AID 1102); settings: FGF10 binding, fluorescence 635 nm, higher = more signal
# Sequence of Fibroblast growth factor 10 (Homo sapiens) (O15520 whole entry, looked up): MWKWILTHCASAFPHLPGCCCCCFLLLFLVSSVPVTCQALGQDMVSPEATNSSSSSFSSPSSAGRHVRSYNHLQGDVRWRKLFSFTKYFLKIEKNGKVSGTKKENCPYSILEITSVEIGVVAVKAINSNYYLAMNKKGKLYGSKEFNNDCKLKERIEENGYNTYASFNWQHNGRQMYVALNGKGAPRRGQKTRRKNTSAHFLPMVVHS
# [6] = tested on: glycogen synthase kinase-3 (GSK3A per assay name; protocol says GSK3B); assay: GSK3 binders on small-molecule microarrays, primary screen, biochemical, small-molecule microarray, 635 nm fluorescence, GSK3A (AID 1103); settings: small-molecule microarray binding, fluorescence 635 nm; higher = more signal; further: the record names both GSK3A and GSK3B
# [7] = molecular target: Epidermal growth factor receptor (Homo sapiens) (UniProt P00533); assay: EGFR binders on small-molecule microarrays, primary screen, biochemical, small-molecule microarray, 635 nm fluorescence (AID 1104); settings: EGFR binding, higher = more signal;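 further: score merges 667 nm emission intensity with spot signal to noise over triplicate slides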
# Sequence of Epidermal growth factor receptor (Homo sapiens) (P00533 whole entry, looked up): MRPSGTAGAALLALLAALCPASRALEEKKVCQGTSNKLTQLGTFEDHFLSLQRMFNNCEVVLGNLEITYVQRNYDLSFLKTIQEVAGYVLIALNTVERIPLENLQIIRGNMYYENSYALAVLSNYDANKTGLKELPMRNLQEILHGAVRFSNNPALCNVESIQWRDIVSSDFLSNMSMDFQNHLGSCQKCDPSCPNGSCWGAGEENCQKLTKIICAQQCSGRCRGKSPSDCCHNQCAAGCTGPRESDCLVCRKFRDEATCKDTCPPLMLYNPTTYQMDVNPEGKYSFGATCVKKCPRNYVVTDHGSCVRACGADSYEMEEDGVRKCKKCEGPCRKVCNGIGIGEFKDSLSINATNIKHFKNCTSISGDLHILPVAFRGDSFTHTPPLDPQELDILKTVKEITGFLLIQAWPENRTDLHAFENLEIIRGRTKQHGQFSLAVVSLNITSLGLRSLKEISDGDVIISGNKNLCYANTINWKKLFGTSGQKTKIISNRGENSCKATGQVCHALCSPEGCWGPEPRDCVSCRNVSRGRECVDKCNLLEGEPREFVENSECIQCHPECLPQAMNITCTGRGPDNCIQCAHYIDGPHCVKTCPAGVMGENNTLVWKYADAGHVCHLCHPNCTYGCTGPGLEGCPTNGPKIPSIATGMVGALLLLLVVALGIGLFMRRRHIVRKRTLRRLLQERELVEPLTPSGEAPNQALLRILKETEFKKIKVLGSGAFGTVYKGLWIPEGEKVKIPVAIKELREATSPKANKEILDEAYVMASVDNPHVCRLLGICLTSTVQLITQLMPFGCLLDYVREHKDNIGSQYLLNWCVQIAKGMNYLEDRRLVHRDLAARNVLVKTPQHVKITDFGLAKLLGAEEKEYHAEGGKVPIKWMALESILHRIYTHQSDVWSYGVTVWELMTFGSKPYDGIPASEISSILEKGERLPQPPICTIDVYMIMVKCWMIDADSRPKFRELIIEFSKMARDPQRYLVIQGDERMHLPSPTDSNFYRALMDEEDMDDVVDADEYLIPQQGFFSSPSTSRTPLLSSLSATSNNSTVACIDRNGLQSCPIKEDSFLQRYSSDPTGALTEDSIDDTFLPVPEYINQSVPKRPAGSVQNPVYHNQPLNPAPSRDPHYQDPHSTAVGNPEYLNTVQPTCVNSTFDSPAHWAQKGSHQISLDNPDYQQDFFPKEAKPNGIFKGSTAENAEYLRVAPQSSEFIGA
# [8] = molecular target: Follistatin-related protein 3 (Homo sapiens) (UniProt O95633); assay: FSTL3 binders on small-molecule microarrays, primary screen, biochemical, small-molecule microarray, 635 nm fluorescence (AID 1105); settings: FSTL3 binding, higher = more signal;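 further: score merges emission near 667 nm and signal to noise per printed spot across three slides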
# Sequence of Follistatin-related protein 3 (Homo sapiens) (O95633 whole entry, looked up): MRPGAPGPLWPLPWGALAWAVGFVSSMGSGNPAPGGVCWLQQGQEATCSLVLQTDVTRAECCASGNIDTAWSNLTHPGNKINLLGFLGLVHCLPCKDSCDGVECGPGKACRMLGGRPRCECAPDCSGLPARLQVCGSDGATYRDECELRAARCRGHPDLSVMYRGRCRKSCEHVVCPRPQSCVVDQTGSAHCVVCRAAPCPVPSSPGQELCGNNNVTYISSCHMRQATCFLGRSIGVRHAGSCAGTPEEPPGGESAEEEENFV
# [9] = molecular target: Dickkopf-related protein 1 (Homo sapiens) (UniProt O94907); assay: DKK1 binders on small-molecule microarrays, primary screen, biochemical, small-molecule microarray, 635 nm fluorescence scan (AID 1106); settings: DKK1 binding, higher = more signal;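 further: score merges emission near 667 nm with signal to noise over three replicate slides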
# Sequence of Dickkopf-related protein 1 (Homo sapiens) (O94907 whole entry, looked up): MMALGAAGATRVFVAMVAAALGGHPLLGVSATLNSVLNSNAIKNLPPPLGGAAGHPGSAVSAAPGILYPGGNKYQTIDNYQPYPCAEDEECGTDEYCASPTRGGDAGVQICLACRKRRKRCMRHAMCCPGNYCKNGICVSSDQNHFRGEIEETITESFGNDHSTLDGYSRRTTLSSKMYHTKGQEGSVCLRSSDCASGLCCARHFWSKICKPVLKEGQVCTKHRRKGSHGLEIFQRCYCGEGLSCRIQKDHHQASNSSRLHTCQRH
# [10] = tested on: Inhibin beta A chain (activin A); assay: INHBA (activin A) binders on microarrays, primary screen, biochemical, small-molecule microarray, 635 nm fluorescence scan (AID 1107); settings: small-molecule microarray binding, higher = more signal;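 further: mouse activin A protein probed at 4.33 µg/mL on printed slides; score merges bound-protein fluorescence near 667 nm with spot signal-to-noise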
# [11] = tested on: Human papillomavirus type 1a protein E7 (residues 44-93); assay: HPV1a E7 fragment binders on microarrays, primary screen, biochemical, small-molecule microarray, residues 44-93, 635 nm fluorescence (AID 1108); settings: small-molecule microarray binding, fluorescence 635 nm; higher = more signal;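 further: E7 fragment applied at 1 µg/mL in TBST for 1 h at 4 C; score combines spot fluorescence with its signal to noise ratio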
# [12] = modulators of HCV replicon luciferase signal, primary screen, HCV replication inhibitor project, Huh7 cells, luciferase reporter (AID 1109); settings: 48 h, higher = more signal;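 further: huh7 hepatoma cells harbouring a luciferase neomycin HCV replicon reporter; luciferase luminescence as measure of HCV replicon replication; test concentration not given here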
# [13] = molecular target: Left-right determination factor 2 (Homo sapiens) (UniProt O00292); assay: LEFTY2 binders on small-molecule microarrays, primary screen, biochemical, small-molecule microarray, 635 nm fluorescence scan (AID 1110); settings: LEFTY2 binding, higher = more signal
# Sequence of Left-right determination factor 2 (Homo sapiens) (O00292 whole entry, looked up): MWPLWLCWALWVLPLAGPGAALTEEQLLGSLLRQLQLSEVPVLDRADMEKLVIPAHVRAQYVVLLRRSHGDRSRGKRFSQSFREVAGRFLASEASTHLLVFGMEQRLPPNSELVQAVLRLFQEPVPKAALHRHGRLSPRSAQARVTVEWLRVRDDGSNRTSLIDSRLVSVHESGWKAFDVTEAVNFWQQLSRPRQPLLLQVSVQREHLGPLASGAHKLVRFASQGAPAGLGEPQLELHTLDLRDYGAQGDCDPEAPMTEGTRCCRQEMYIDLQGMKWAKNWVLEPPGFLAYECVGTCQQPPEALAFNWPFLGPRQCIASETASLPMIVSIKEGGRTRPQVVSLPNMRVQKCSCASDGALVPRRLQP
# [14] = molecular target: Calmodulin-1 (Homo sapiens) (UniProt P0DP23); assay: CALM1 binders on microarrays, EGTA buffer, profiling panel, biochemical, small-molecule microarray, Cy5-labelled CALM1 (AID 1111); settings: Cy5-CALM1 binding fluorescence, higher = more signal;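 further: labelled calmodulin applied in Tris saline Tween buffer holding calcium plus EGTA and DTT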
# [15] = molecular target: Calmodulin-1 (Homo sapiens) (UniProt P0DP23); assay: calcium-bound CALM1 binders on microarrays, profiling panel, artefact control for SMM control-protein annotation, biochemical, small-molecule microarray, Cy5-labelled CALM1, plus calcium (AID 1112); settings: Cy5-CALM1 binding fluorescence, higher = more signal;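 further: score merges spot fluorescence with signal to noise from triplicate slides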
# [16] = small-molecule microarray binders of probe aWnt5a, primary screen, biochemical, biotinylated probe, 635/667 nm fluorescence (AID 1113); settings: higher = more signal;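 further: score merges 667 nm fluorescence intensity with signal-to-noise per printed feature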
# [17] = small-molecule microarray binders of probe aShh, primary screen, biochemical, biotinylated probe, 635/667 nm fluorescence (AID 1114); settings: higher = more signal;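 further: probe is biotin-labelled aShh protein from a stem cell growth factor screen; measures binding of labelled protein to compounds printed on the slide; score merges feature fluorescence at 667 nm with signal-to-noise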
# [18] = small-molecule microarray binders of probe aNog, primary screen, biochemical, biotinylated probe, 635/667 nm fluorescence (AID 1115); settings: higher = more signal;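 further: probe is biotinylated aNog protein used at 0.15 µg/mL for 1 h at 4 C; z-score combines 667 nm fluorescence of each spot with its signal to noise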
# [19] = molecular target: Torsin-1A-interacting protein 1 (Homo sapiens) (UniProt Q5JTV8); assay: LAP1 binders from COS7 cell lysate, primary screen, small-molecule microarray, 635/667 nm fluorescence (AID 1116); settings: COS7-hLAP1 lysate binding, 635 nm fluorescence, higher = more signal
# Sequence of Torsin-1A-interacting protein 1 (Homo sapiens) (Q5JTV8 whole entry, looked up): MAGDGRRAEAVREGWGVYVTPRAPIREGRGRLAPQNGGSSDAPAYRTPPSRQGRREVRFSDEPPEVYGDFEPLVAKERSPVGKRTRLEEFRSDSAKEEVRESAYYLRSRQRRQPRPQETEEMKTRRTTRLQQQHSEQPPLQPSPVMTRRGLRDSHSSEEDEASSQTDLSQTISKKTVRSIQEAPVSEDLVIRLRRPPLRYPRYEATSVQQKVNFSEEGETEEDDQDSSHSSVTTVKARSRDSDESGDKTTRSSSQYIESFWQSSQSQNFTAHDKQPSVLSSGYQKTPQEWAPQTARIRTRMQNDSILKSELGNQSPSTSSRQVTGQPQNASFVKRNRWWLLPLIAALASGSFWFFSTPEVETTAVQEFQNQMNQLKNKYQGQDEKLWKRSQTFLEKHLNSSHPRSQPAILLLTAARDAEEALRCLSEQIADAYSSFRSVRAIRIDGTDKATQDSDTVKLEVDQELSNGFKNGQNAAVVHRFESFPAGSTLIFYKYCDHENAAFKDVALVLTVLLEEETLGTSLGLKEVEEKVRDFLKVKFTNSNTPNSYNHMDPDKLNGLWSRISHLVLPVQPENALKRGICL
# [20] = molecular target: Alpha-bungarotoxin (Bungarus multicinctus) (UniProt P60615); assay: alpha-bungarotoxin binders on microarray, profiling panel, artefact control for SMM control protein annotation, biochemical, small-molecule microarray, Alexa647 label, 635/667 nm fluorescence (AID 1117); settings: alpha-BTX-A647 binding fluorescence, higher = more signal
# Sequence of Alpha-bungarotoxin (Bungarus multicinctus) (P60615 whole entry, looked up): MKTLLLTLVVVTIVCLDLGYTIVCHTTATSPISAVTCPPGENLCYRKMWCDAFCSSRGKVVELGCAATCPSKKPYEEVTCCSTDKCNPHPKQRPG
SMILES,composite z-score [1],composite z-score [2],composite z-score [3],z-score [4],composite z-score [5],composite z-score [6],composite z-score [7],composite z-score [8],composite z-score [9],composite z-score [10],composite z-score [11],z-score [12],composite z-score [13],composite z-score [14],composite z-score [15],composite z-score [16],composite z-score [17],composite z-score [18],composite z-score [19],composite z-score [20]
CCN1C(C)=C(C(=O)OC)[C@@H](c2ccccc2)N2C(=O)[C@@]3(C(=O)OC)O[C@@]12[C@@H]1C(=O)N(c2ccccc2)C(=O)[C@@H]13,0.286,0.0355,-0.253,-1.66 (inactive),1,0.85,0.472,1.24,0.4,-0.545,0.121,-0.181,0.341,-0.173,-0.525,-0.0758,0.0893,0.221,0.905,0.38
COC(=O)[C@H]1[C@@H]2COc3ccccc3[C@H]2N[C@H]1C(=O)OC,0.0829,-0.0995,0.0399,-0.685 (inactive),0.348,0.332,0.261,0.327,0.0008,0.0992,-0.339,-0.591,0.362,0.623,-0.266,-0.0161,-0.0626,-0.223,0.0767,0.854
C=C(COC)/C(=C/C[C@@H](OC(=O)c1ccncc1)c1ccc(OCCO)cc1)c1cc(C(=O)OC)ccc1OC,1.3,0.318,0.421,-1.43 (inactive),0.635,1.25,0.16,0.461,0.214,0.147,0.355,-1.63,-0.428,0.947,-0.777,-0.175,-0.0146,0.475,1.45,2.04
C=CCC(OC(C)=O)[C@@H]1[C@@H](N(Cc2cc3ccccc3o2)C(=O)Cc2ccc(F)cc2)c2cc(OCCCO)ccc2N1C(=O)c1ccc(-c2ccccc2)cc1 (stereo not given in full),-0.271,-0.168,0.512,-1.05 (inactive),-0.251,-0.708,-0.162,-0.346,0.0578,1.18,-0.524,0.591,-0.159,-0.302,1.14,-0.154,0.0141,0.389,-0.467,0.208
COC(=O)[C@@]1(Cc2ccccc2)[C@H]2c3cc(C(=O)N4CCCC4)n(CCN4CNCC4=O)c3C[C@H]2CN1C(=O)c1ccccc1,0.0939,0.862,0.904,2.52 (inactive),0.0557,0.77,0.0908,0.47,-0.292,1.05,0.871,-0.857,0.172,1.91,0.265,-0.0519,-0.288,-0.197,0.911,0.98
COc1ccc(C(O)C2C=CC3C(=O)N(C)C(=O)C3N2N2CCCCC2)cc1OCc1ccccc1 (stereo not given),0.774,1.1,0.851,0.379 (inactive),0.26,0.636,-0.001,0.371,-0.622,0.986,1.34,0.421,0.0446,0.747,0.738,0.0391,0.462,1.63,0.68,1.87
COc1ccc(-c2cc3c(c(-c4ccccc4)n2)[Si](C(C)C)(C(C)C)O[C@H]3c2ccccc2)cn1,-0.309,-0.0513,-0.131,0.96 (inactive),0.22,0.176,0.0928,0.352,0.0263,0.605,0.656,-1.4,-0.152,0.136,-0.265,-0.0512,-0.0626,-0.216,-0.126,0.599
Cc1ccccc1C(O)C1C=CC2C(=O)N(c3ccccc3)C(=O)C2N1Nc1ccc(C#N)cc1 (stereo not given),1.56,1.35,1.4,0.898 (inactive),1.16,1.3,0.832,1.05,0.311,0.958,1.22,-0.15,0.588,2.68,1.27,0.24,0.333,2.26,3.02,1.94
CC(C)N1CC=CC23O[C@@H]4/C=C\CCCOC(=O)C4[C@H]2C(=O)N(CCCCCO)[C@@H]3C1=O (stereo not given in full),0.21,-0.195,0.632,0.0946 (inactive),-0.655,-1.42,-1.97,-1.04,-1.09,0.213,-1.46,0.0844,-1.86,-2.24,-0.226,-0.176,-0.179,0.0403,-1.04,-2.08
CCOC(=O)C[C@H]1[C@H](OC(=O)Cc2ccc3c(c2)OCO3)[C@@H](NC(=O)c2ccc3ccccc3c2)c2cc(OCCCO)ccc2N1C(=O)Cc1ccc(OC)cc1,0.354,0.19,0.0248,-1.83 (inactive),0.491,0.397,0.373,0.439,0.435,0.147,1.01,-1.74,0.296,1.19,0.139,-0.159,-0.367,-0.568,0.941,0.454
C[C@@H]1NC(=O)CC=C[C@@H](C)[C@@H]2C=C[C@H](O)[C@@H](COC(=O)[C@H](C)NC(=O)CC=C[C@@H](C)[C@@H]3C=C[C@H](O)[C@@H](COC1=O)O3)O2,0.231,-0.555,-0.925,-1.61 (inactive),0.544,0.217,0.418,0.632,0.849,0.0277,0.0804,0.128,0.0183,-0.417,-0.0969,-0.172,-0.426,-0.134,-0.166,-0.64
